For orientation: AC50 means the midpoint of the concentration-response curve, whichever way the signal moves.

SMILES strings stand for the structures. The source made the active and inactive calls. How the source made its calls: active means hit-call score of the fitted dose curve at least 0.9, where 1 is the maximum; inactive means score below 0.9.

Read-out in the assay: Urokinase-type plasminogen activator receptor (uPAR), PLAUR (gene 5329)
The assay can be described thus: BSK_BE3C_uPAR: BioMAP Diversity Plus: BE3C Assay for Urokinase-type plasminogen activator receptor (uPAR) Biomarker Activity (AID 2283039).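 On outcome: cells exposed to compound for one day before measurement.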 Conditions: primary human bronchial epithelial cells; actives raise or lower the signal. An outline of the steps:
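uPAR levels were measured by ELISA after 24 h compound treatment of primary human bronchial epithelial cells, fitted in both directions relative to DMSO. Parallel SRB staining served as the cytotoxicity read-out.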
On to `Cc1ccc2nc3sc(=O)sc3nc2c1`, for which the result was inactive. Same read-out and setting: the entry for `OC(Cc1ccccc1Cl)(Cn1cncn1)C1(Cl)CC1` (configuration not stated) is “inactive”; for `Cc1ccccc1OP(=O)(Oc1ccccc1)Oc1ccccc1` it is “inactive”. Regarding `O=[N+]([O-])c1cccc2ccccc12`, the outcome was inactive. Still for that read-out and setting: for `Oc1c(Cl)cc(Cl)cc1Cl` the value was “inactive”; for `CCOC(=O)CCN(SN(C)C(=O)Oc1cccc2c1OC(C)(C)C2)C(C)C`, “inactive”. With `OC(Cc1ccccc1Cl)(Cn1[nH]cnc1=S)C1(Cl)CC1` (configuration not stated), the AC50 is 12.6 µM (active). With `CCOP(=O)(OCC)SCCSCC`, the result was inactive. As to `N#CCCC(Br)(C#N)CBr` (configuration not stated), the AC50 was 20 µM (active). On to `Cc1cc(C(C)(C)c2ccc(O)c(C)c2)ccc1O`, for which the AC50 was 3.66 µM (active).

`O=C(O)COc1cc(Cl)c(Cl)cc1Cl`: the outcome was inactive.

For `O=[N+]([O-])c1ccc(Nc2ccccc2)cc1`, the result was inactive.

As to `Cc1ccccc1OP(=O)(Oc1ccccc1C)Oc1ccccc1C`, the result was inactive.

With `CCOC(=O)C(SP(=S)(OC)OC)c1ccccc1` (configuration not stated), the result was inactive.

As for `CC(C)(C)c1cc([N+](=O)[O-])cc(C(C)(C)C)c1O`, the result was inactive. In the case of `CC1(C)[C@H](C(=O)O[C@H](C#N)c2cccc(Oc3ccccc3)c2)[C@@H]1/C=C(\Cl)C(F)(F)F`, the result was inactive.

Consider `c1ccc(-c2cccc(-c3ccccc3)c2)cc1`, for which the outcome was inactive. On the same count and under the same terms, for `Cc1ccc(OP(=O)(Oc2ccc(C)cc2C)Oc2ccc(C)cc2C)c(C)c1` the value was “inactive”; for `CC(C)(C)c1ccccc1O`, “inactive”. Take `O=S(=O)(C(Cl)(Cl)Cl)C(Cl)(Cl)Cl`: the AC50 is 7.21 µM (active). As for `C=CC(Cl)CCl` (configuration not stated), the outcome was inactive. Regarding `CCOP(=O)(OCC)OC(=CCl)c1ccc(Cl)cc1Cl`, the result was inactive.

The values are drawn from PubChem BioAssay (EPA / NIEHS).
